High-throughput results (PubChem BioAssay)
Compounds with a hit are over-represented: about 2.1% of the library has one in this group of screens.
PAX8 inh HTS: inhibitors of PAX8 transcriptional activity in RMG-I cells; inhibition, % at 12.6 µM; AID 652154; 1.2% of 360,000 active; RMG-I TPO-luciferase reporter, SteadyGlo, 24 h;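 active = mean replicate inhibition at least 60% with every replicate also reaching 60%; inconclusive = only one of the two criteria is met; inactive = mean below 60% and not all replicates reaching 60%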;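 note: luciferase light reporting Pax8 driven TPO promoter activity; plate controls were median of neutral control wells for no effect and mitoxantrone controls for full effect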
LMP1 NFkB inh: Epstein-Barr LMP1 NF-kappaB reporter inhibition. LMP1-induced NF-kappaB luciferase reporter cells, luminescence. inhibition, % at 12.5 µM. 0.69% of 350,000 active. AID 504558; in the data active = inhibition above about 41%; inconclusive = no clear call, values can overlap the other calls;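 note: 0% = neutral control wells and 100% = reference inhibitor control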
Shn3 3UTR inh: reduces Shn3 3'UTR luciferase signal in osteoblasts | Clone20 osteoblast Shn3 3'UTR firefly luciferase, 24 h | inhibition, % at 12.5 µM | 0.52% of 360,000 active | AID 588674;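 active = mean inhibition of at least 75% with every replicate also reaching 75%; inconclusive = mean inhibition at least 75% but some replicate below; inactive = mean inhibition below 75%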;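 note: 0% = median of neutral control wells and 100% = pilot-screen positive control compound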
aSyn UTR inh: 5' untranslated region of α-synuclein, MLPCN primary screen | alpha-synuclein 5'UTR reporter, inhibitor activity | inhibition, % (tested at 7.5 µM) | 0.82% of 300,000 active; in the data active = inhibition above about 60%; inconclusive = no clear call, values can overlap the other calls;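 note: H4 neuroglioblastoma cells stably carrying SNCA 5'UTR luciferase fusion; 0% = DMSO wells and 100% = positive control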
MITF TRPM1 inh: inhibitors of MITF-driven TRPM1 promoter in melanoma cells | 0.83% of 330,000 active | AID 488899 | inhibition, % at 12.5 µM | SK-MEL-5 TRPM1 promoter luciferase, 24 h;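 active = mean inhibition across replicates of 60% or more, whatever share of single replicates reaches that level; inconclusive = some that reach 60%, reason not given; inactive = mean inhibition across replicates below 60%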
The depositor's hits bear a star; ! = a repeat was not active.

`O=S(=O)(c1ccccc1Cl)N1CCCC1c1nc(-c2cccc(Cl)c2)no1` (stereo not drawn) gave PAX8 inh HTS 11, LMP1 NFkB inh 1, Shn3 3UTR inh 4, aSyn UTR inh -14 and MITF TRPM1 inh -2.
Screening CCOC(=O)Cn1cc(C(=O)C(=O)N2CCOCC2)c2ccccc21 returned PAX8 inh HTS 0, LMP1 NFkB inh -2, Shn3 3UTR inh 9, aSyn UTR inh 7 and MITF TRPM1 inh 6.
`COc1cccc(/C=C2\SC(=S)N(CCCC(=O)N(CCO)c3ccccc3)C2=O)c1` gave PAX8 inh HTS 65*, LMP1 NFkB inh 19, Shn3 3UTR inh -10, aSyn UTR inh 39 and MITF TRPM1 inh 11.
For CCN(CC)C1Oc2cc3c(cc2C(c2cc(OC)c(O)c(OC)c2)C1C)OCO3 (stereo not drawn) the results were PAX8 inh HTS 2, LMP1 NFkB inh -2, Shn3 3UTR inh -37 and MITF TRPM1 inh 2.
Screening C[C@@H]1CN([C@@H](C)CO)C(=O)Cc2cc(NS(=O)(=O)c3ccc(F)cc3)ccc2O[C@H]1CN(C)Cc1ccc(Oc2ccccc2)cc1 returned PAX8 inh HTS 86*.
CCOC(=O)Nc1ccc2c(c1)N(C(=O)CCN(CC)CC)c1ccccc1S2=O (stereo not drawn) was read as PAX8 inh HTS 109*, LMP1 NFkB inh 3, Shn3 3UTR inh 1, aSyn UTR inh -20 and MITF TRPM1 inh 11.
For CC(C)NC(=O)N(C)C[C@H]1OCCCC[C@H](C)Oc2ccc(NC(=O)C3CCCCC3)cc2C(=O)N([C@@H](C)CO)C[C@H]1C the results were PAX8 inh HTS 0.
CCOC(=O)N1CCC(N2CC34C=CC(O3)C(C(=O)Nc3ccc(F)cc3)C4C2=O)CC1 (stereo not drawn) was read as LMP1 NFkB inh 1, Shn3 3UTR inh 7, aSyn UTR inh -10 and MITF TRPM1 inh 15.
`COc1ccccc1NC(=O)c1nc(S(=O)(=O)Cc2ccccc2)ncc1Cl` gave PAX8 inh HTS 130*, LMP1 NFkB inh 1, Shn3 3UTR inh 99*, aSyn UTR inh 71* and MITF TRPM1 inh 91*.
COc1ccc(-c2cc(CCCC(=O)NCCc3cc(OC)ccc3OC)no2)cc1 was read as LMP1 NFkB inh 9, Shn3 3UTR inh 19, aSyn UTR inh 7 and MITF TRPM1 inh 3.
For O=C(c1ccc(=O)[nH]n1)N1CCN(S(=O)(=O)c2ccccc2F)CC1 the results were PAX8 inh HTS -9, LMP1 NFkB inh 1 and Shn3 3UTR inh -4.
For O=C(O)c1ccc(Nc2ccc(Cl)c(Cl)c2)c([N+](=O)[O-])c1 the results were PAX8 inh HTS 0, LMP1 NFkB inh -3, Shn3 3UTR inh -4, aSyn UTR inh 27 and MITF TRPM1 inh 5.
For NC(Cc1ccc(C(F)(F)F)cc1)c1csc(NC(=O)Nc2ccccc2Cc2ccccc2)n1 (stereo not drawn) the results were PAX8 inh HTS -7 and Shn3 3UTR inh 84.
`CC(C)c1ccc2[nH]c(O)c(N=NC(=O)c3cccc(S(=O)(=O)Nc4ccc(Cl)cc4)c3)c2c1` gave PAX8 inh HTS 7, LMP1 NFkB inh -2, Shn3 3UTR inh -9, aSyn UTR inh 79* and MITF TRPM1 inh -6.
Screening C=C1C(=O)O[C@H]2[C@@H]1CC/C(CO)=C\CC[C@@]1(C)O[C@@H]21 returned PAX8 inh HTS 83*.
For Cc1ccc(/C=C2\SC(=S)N(CCCC(=O)Nc3ccccc3C(=O)O)C2=O)cc1 the results were PAX8 inh HTS 12, LMP1 NFkB inh 13, Shn3 3UTR inh 25, aSyn UTR inh 68* and MITF TRPM1 inh 21.
Screening COc1cccc(N2CCN(c3nc(C)c(C)c(=O)[nH]3)CC2)c1 returned PAX8 inh HTS 8, LMP1 NFkB inh -12, Shn3 3UTR inh 3, aSyn UTR inh 4 and MITF TRPM1 inh 10.
`COc1cc(OC)cc(C(=O)NC(=S)NNC(=O)c2cnccn2)c1` gave PAX8 inh HTS 31, LMP1 NFkB inh 35, Shn3 3UTR inh 78, aSyn UTR inh 73* and MITF TRPM1 inh 25.
CCOC(=O)N1CCC(N2C(=O)c3ccccc3C2Nc2ccc3c(c2)OCCO3)CC1 (stereo not drawn) was read as PAX8 inh HTS -23, LMP1 NFkB inh 13, Shn3 3UTR inh 13, aSyn UTR inh -43 and MITF TRPM1 inh 71*.
For O=C(Cc1ccccc1[N+](=O)[O-])NCC1(c2cccc3c2OCO3)OCCO1 the results were PAX8 inh HTS -129, LMP1 NFkB inh 46*, Shn3 3UTR inh -6 and MITF TRPM1 inh -1.
Screening O=C(CSc1nnc2ccc(-c3cccnc3)nn12)Nc1ccccc1F returned PAX8 inh HTS 8, LMP1 NFkB inh 6, Shn3 3UTR inh 7, aSyn UTR inh 24 and MITF TRPM1 inh 0.
C[C@H](CO)N1C[C@H](C)[C@H](CN(C)Cc2ccc3c(c2)OCO3)OCCCC[C@H](C)Oc2ccc(NC(=O)CCC(F)(F)F)cc2C1=O was read as PAX8 inh HTS -2.
Fc1ccc(-c2csc(NC3=NCCC3)n2)cc1 was read as PAX8 inh HTS -12, LMP1 NFkB inh -11, Shn3 3UTR inh -18, aSyn UTR inh -31 and MITF TRPM1 inh -53.
`Cc1ccc(CNC(=O)CN2CCCC(C)C2)cc1` (stereo not drawn) gave LMP1 NFkB inh -3, Shn3 3UTR inh 2, aSyn UTR inh -1 and MITF TRPM1 inh 5.
For Cc1noc(C)c1COC(=O)C1CCN(C(=O)c2ccc(Cl)cc2)CC1 the results were PAX8 inh HTS 18, LMP1 NFkB inh 6, Shn3 3UTR inh -6, aSyn UTR inh 14 and MITF TRPM1 inh -1.
For CCc1noc(C)c1C(=O)N(C)CC(=O)Nc1ccc(OC)cc1 the results were PAX8 inh HTS -24, LMP1 NFkB inh -7, Shn3 3UTR inh -5, aSyn UTR inh -9 and MITF TRPM1 inh -2.
Screening C[C@@H]1CN([C@H](C)CO)C(=O)c2cc(NS(=O)(=O)c3ccc(Cl)cc3)ccc2O[C@@H](C)CCCCO[C@H]1CN(C)Cc1ccc2c(c1)OCO2 returned PAX8 inh HTS 90*!.
`C[C@@H]1CN([C@@H](C)CO)C(=O)c2cc(NS(=O)(=O)c3cccs3)ccc2O[C@@H](C)CCCCO[C@H]1CN(C)Cc1ccc(C(F)(F)F)cc1` gave PAX8 inh HTS 84*.
For CCN1C/C(=C/c2cccc([N+](=O)[O-])c2)C(=O)/C(=C/c2cccc([N+](=O)[O-])c2)C1 the results were PAX8 inh HTS 56, LMP1 NFkB inh 97*, Shn3 3UTR inh 99* and MITF TRPM1 inh 92*.
Screening NC(=O)c1ncn2c(=O)n(CCCl)nnc12 returned PAX8 inh HTS 81*.
For Cc1ccc(C(=O)Nc2ccc3c(c2)OCO3)cc1 the results were LMP1 NFkB inh 6, Shn3 3UTR inh 6, aSyn UTR inh 32 and MITF TRPM1 inh -4.
CCOc1ccc(CCNC(=O)CSc2nnnn2C)cc1OCC was read as PAX8 inh HTS 9, LMP1 NFkB inh 12, Shn3 3UTR inh 1, aSyn UTR inh 3 and MITF TRPM1 inh 5.
